Reference: PubChem BioAssay (NCATS)
Inconclusive results are not listed. Activity calls are given as the source filed them. Calls follow the shape of the dose curve; as a rule, active = well fitted curve in the direction sought with a large enough effect; inconclusive = small, poorly fitted or top-dose-only effect, or another doubt; inactive = no such curve, though single readings can be large; an effect the other way counts as inactive or inconclusive.

What was measured:
[1] = tested on: Zika virus NS2B-NS3 protease (linked construct); assay: Primary screen NINDS Rhodamine qHTS for Zika virus inhibitors (AID 1347160); also: nearly all actives have a fitted effect of over 55% in size
In short: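 Kinetic fluorescence (Ex 480 nm, Em 540 nm) over 15 min with 1.5 microM Rhodamine110 peptide and 25 nM linked protease.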

[2] = Primary qHTS for inhibitors of nuclear receptor binding SET domain protein 2 (NSD2) in an RCH-ACV wild type WT cells (2C) (AID 1645877); also: nearly all actives have a fitted effect of over 70% in size; also: potency is read from the fitted curve at half-maximal effect
[3] = biological target: Glutathione peroxidase 1 (Homo sapiens) (UniProt P07203); assay: Primary qHTS Assay for Inhibitors of Recombinant Selenoprotein Glutathione Peroxidase 1 (GPX1) (AID 1845191); also: nearly all actives have a fitted effect of over 65% in size
In short: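 GR-coupled assay: compounds preincubated 30 min at room temperature with GPX1, then reaction started with CHP; final 10 nM GPX1, 1 mM GSH, 0.5 mM CHP, 0.5 mM NADPH, 100 nM GR, 0.01% BSA, pH 7.5 Tris buffer. NADPH fluorescence (340/450 nm) read at 0 and 15 min.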

[4] = biological target: Luciferin 4-monooxygenase (Photinus pyralis) (UniProt P08659); assay: Primary firefly luciferase (FLuc) qHTS assay for identification of artifact compounds. (AID 1845220); conditions: outcome: dose series up to 54.1 µM unless noted; also: nearly all actives have a fitted effect of over 60% in size
In short: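 Titrated compounds were incubated 15 min at RT, protected from light, with luciferin and ATP at 10 uM; reaction started with 10 nM FLuc, luminescence imaged at 5 min, and concentration-response fitted by Hill equation.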

[5] = tested on: Nanoluciferase (engineered Oplophorus gracilirostris luciferase); assay: Primary Nanoluciferase (NLuc) qHTS assay for identification of artifact compounds. (AID 1845222);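 also: NLuc secreted into diluted conditioned medium of S16 cells; 0% = DMSO and -100% = no enzyme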
In short: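 qHTS format, against NLuc in S16 cell-conditioned medium. Nano-Glo substrate 1:100 was added after 15 min at room temperature. Luminescence was taken after a further 5 min.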

CRL-7250 = normal cell line; assay: Cytotoxic Profiling of Annotated Libraries Using Quantitative High-Throughput Screening (AID 1296008); conditions: Five cell lines viability, CellTiter-Glo ATP luminescence, 48-72 h; max response: hits give low values; also: nearly all actives have a fitted effect of over 60% in size; also: potency is read from the fitted curve at half-maximal effect; as to max response: % is scaled to controls: 0 for no effect and ±100 for the full control effect
In short: (§1)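 Cells exposed to compounds for 48 or 72 hr at 37 degrees Celsius. Viability read as ATP-coupled luminescence with CellTiter-Glo after 10 min at room temperature.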

HEK293 = assay: as above; conditions: Five cell lines viability, CellTiter-Glo ATP luminescence, 48-72 h; max response: hits give low values
In short: as §1

HaCat = assay: as above; conditions: Five cell lines viability, CellTiter-Glo ATP luminescence, 48-72 h; max response: hits give low values
In short: as §1

NIH3T3 = assay: as above; conditions: Five cell lines viability, CellTiter-Glo ATP luminescence, 48-72 h; max response: hits give low values
In short: as §1

C33A = assay: Primary qHTS to identify gynecologic anti-cancer compounds using libraries of approved drugs and bioactive compounds (AID 1345084); conditions: Gynecologic cancer cell panel viability, ATPlite luminescence, 48 h; series mostly up to 57.5 µM; also: nearly all actives have a fitted effect of over 55% in size; also: potency is read from the fitted curve at half-maximal effect
In short: (§2)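 Cells, 1,000 per well, were allowed to settle for 16 h at 37 C before compound addition. Five concentrations were tested for 48 h, and viability was read by ATPlite luminescence after 15 min at room temperature.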

CASKI = assay: as above; conditions: Gynecologic cancer cell panel viability, ATPlite luminescence, 48 h; series mostly up to 57.5 µM
In short: as §2

Es-2 = assay: as above; conditions: Gynecologic cancer cell panel viability, ATPlite luminescence, 48 h; series mostly up to 57.5 µM
In short: as §2

Hek293T = assay: as above; conditions: Gynecologic cancer cell panel viability, ATPlite luminescence, 48 h, control line for the selectivity index; series mostly up to 57.5 µM
In short: as §2

OV90 = assay: as above; conditions: Gynecologic cancer cell panel viability, ATPlite luminescence, 48 h; series mostly up to 57.5 µM
In short: as §2

PA-1 = assay: as above; conditions: Gynecologic cancer cell panel viability, ATPlite luminescence, 48 h; series mostly up to 57.5 µM
In short: as §2

Tov-21-G = assay: as above; conditions: Gynecologic cancer cell panel viability, ATPlite luminescence, 48 h; series mostly up to 57.5 µM
In short: as §2

Tov112D = assay: as above; conditions: Gynecologic cancer cell panel viability, ATPlite luminescence, 48 h; series mostly up to 57.5 µM
In short: as §2

[6] = Primary qHTS for inhibitors of nuclear receptor binding SET domain protein 2 (NSD2) in an isogenic RCH-ACV NSD2 p.E1099K mutant (9B) (AID 1645876); also: nearly all actives have a fitted effect of over 70% in size; also: potency is read from the fitted curve at half-maximal effect
[7] = biological target: Phospholipid hydroperoxide glutathione peroxidase GPX4 (Homo sapiens) (UniProt P36969); assay: Primary qHTS Assay for Inhibitors of Recombinant Selenoprotein Glutathione Peroxidase 4 (GPX4) (AID 1845192); also: nearly all actives have a fitted effect of over 65% in size
In short: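 GR-coupled assay: recombinant GPX4 preincubated 30 min with compound at room temperature; final 200 nM GPX4, 1 mM GSH, 0.5 mM cumene hydroperoxide, 0.5 mM NADPH, 100 nM GR, 0.01% BSA, pH 7.5 Tris. NADPH fluorescence (340/450 nm) read at 0 and 15 min.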

[8] = Primary fluorescence-based thiol-reactive (MSTI) qHTS assay for identification of artifact compounds. (AID 1845221);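 also: thiol-reactive compounds lower the probe fluorescence signal; nearly all actives have a fitted effect of over 65% in size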
In short: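 qHTS titration of compound; 4 uM MSTI, PBS pH 7.4, 2% DMSO; 1 h RT, dark; fluorescence 525/598 nm; normalized to Acetyl-MSTI and MSTI; 4-parameter Hill fit.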

Chain of Phospholipid hydroperoxide glutathione peroxidase GPX4 (Homo sapiens) (P36969 whole entry, looked up): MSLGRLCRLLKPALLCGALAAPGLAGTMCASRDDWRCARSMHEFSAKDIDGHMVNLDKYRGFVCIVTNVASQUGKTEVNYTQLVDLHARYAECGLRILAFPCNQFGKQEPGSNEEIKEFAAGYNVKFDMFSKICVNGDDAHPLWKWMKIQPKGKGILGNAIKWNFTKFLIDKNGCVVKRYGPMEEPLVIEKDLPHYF
Chain of Glutathione peroxidase 1 (Homo sapiens) (P07203 whole entry, looked up): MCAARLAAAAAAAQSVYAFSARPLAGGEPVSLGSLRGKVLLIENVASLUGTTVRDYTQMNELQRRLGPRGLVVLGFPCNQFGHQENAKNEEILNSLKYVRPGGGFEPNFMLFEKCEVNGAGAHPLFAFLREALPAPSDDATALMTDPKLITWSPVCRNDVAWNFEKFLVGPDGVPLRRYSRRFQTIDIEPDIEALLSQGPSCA

CC(=O)N1N=C(c2ccc(N)cc2)c2cc3c(cc2C[C@H]1C)OCO3
inactive: Potency [1] | Potency [2] | Potency [3] | outcome [4] | Potency [5] | max response (CRL-7250) -0.992% | max response (HEK293) -4.81% | max response (HaCat) -4.11% | max response (NIH3T3) -2.08% | Potency (C33A) | Potency (CASKI) | Potency (Es-2) | Potency (Hek293T) | Potency (OV90) | Potency (PA-1) | Potency (Tov-21-G) | Potency (Tov112D)

C[C@H]1O[C@@H](n2cnc3c(N)ncnc32)C[C@@H]1O
inactive: Potency [1] | Potency [6] | Potency [2] | Potency [3] | Potency [7] | outcome [4] | Potency [8] | Potency [5] | max response (CRL-7250) 0.373% | max response (HEK293) 0.909% | max response (HaCat) 3.49% | max response (NIH3T3) 1.47% | Potency (C33A) | Potency (CASKI) | Potency (Es-2) | Potency (Hek293T) | Potency (OV90) | Potency (PA-1) | Potency (Tov-21-G) | Potency (Tov112D)

CC(C)(C)[C@]1(O)C[C@@H]2OC(=O)C[C@@]23C(=O)O[C@@H]2OC(=O)[C@@H](O)[C@]213
inactive: Potency [1] | Potency [6] | Potency [2] | Potency [3] | Potency [7] | outcome [4] | Potency [8] | Potency [5] | max response (CRL-7250) 1.12% | max response (HEK293) 1.81% | max response (HaCat) -5.58% | max response (NIH3T3) 3.76% | Potency (C33A) | Potency (CASKI) | Potency (Es-2) | Potency (Hek293T) | Potency (OV90) | Potency (PA-1) | Potency (Tov-21-G) | Potency (Tov112D)

CC(=O)OC[C@]12C[C@H](O)C(C)=C[C@H]1O[C@@H]1[C@H](O)[C@@H](OC(C)=O)[C@@]2(C)[C@]12CO2
active: Potency [6] 6.4 nM | Potency (CRL-7250) 36 nM | Potency (HEK293) 8.1 nM | Potency (HaCat) 90.4 nM | Potency (NIH3T3) 45.3 nM | Potency (C33A) 447 nM | Potency (CASKI) 31.6 nM | Potency (Es-2) 199 nM | Potency (Hek293T) 89.1 nM | Potency (OV90) 12600 nM | Potency (PA-1) 1780 nM | Potency (Tov-21-G) 178 nM | Potency (Tov112D) 100 nM
inactive: Potency [1] | Potency [3] | outcome [4] | Potency [8] | Potency [5]

OCc1nnc2n1-c1ccc(Cl)cc1C(c1ccccc1Cl)=NC2
inactive: Potency [1] | Potency [6] | Potency [2] | Potency [3] | Potency [7] | outcome [4] | Potency [8] | Potency [5] | max response (CRL-7250) 0.641% | max response (HEK293) -7.41% | max response (HaCat) -38% | Potency (C33A) | Potency (CASKI) | Potency (Es-2) | Potency (Hek293T) | Potency (OV90) | Potency (Tov-21-G) | Potency (Tov112D)

CO[C@H]1[C@@H](O)[C@@H](C)O[C@@H](O[C@@H]2C=C3C(OC(C)=O)CC4(O)C(CC[C@]5(C)[C@@H](C6=CC(=O)OC6)CC[C@]45O)[C@@]3(C)CC2)[C@@H]1O (some centres undefined)
inactive: Potency [1] | Potency [3] | Potency [7] | outcome [4] inactive [at 25.7 µM] | Potency [8] | Potency [5] | max response (NIH3T3) -11.7%
active: Potency [6] 48.3 nM | Potency [2] 85.8 nM | Potency (CRL-7250) 137 nM | Potency (HEK293) 86.2 nM | Potency (HaCat) 2430 nM | Potency (C33A) 178 nM | Potency (CASKI) 2820 nM | Potency (Es-2) 447 nM | Potency (Hek293T) 251 nM | Potency (OV90) 2510 nM | Potency (PA-1) 316 nM | Potency (Tov-21-G) 282 nM | Potency (Tov112D) 100 nM

CC(=O)O[C@@H]1[C@@H](O)[C@H]2O[C@@H]3C=C(C)[C@@H](O)C[C@]3(CO)[C@]1(C)[C@]21CO1
active: Potency [6] 450 nM | Potency [2] 358 nM | Potency (CRL-7250) 1010 nM | Potency (HEK293) 321 nM | Potency (HaCat) 3600 nM | Potency (NIH3T3) 904 nM | Potency (C33A) 3550 nM | Potency (CASKI) 3980 nM | Potency (Es-2) 2000 nM | Potency (OV90) 1410 nM | Potency (Tov-21-G) 4470 nM
inactive: Potency [1] | Potency [3] | Potency [7] | outcome [4] | Potency [8] | Potency [5]

CO[C@H]1[C@H](O)[C@H](O[C@H]2CC[C@]3(C=O)C4CC[C@]5(C)[C@H](C6=CC(=O)OC6)CC[C@]5(O)C4CC[C@@H]3C2)O[C@@H](C)[C@@H]1O (some centres undefined)
active: Potency [6] 15.9 nM | Potency [2] 44.7 nM | Potency (CRL-7250) 28.2 nM | Potency (HEK293) 50.2 nM | Potency (HaCat) 126 nM | Potency (C33A) 89.1 nM | Potency (CASKI) 224 nM | Potency (Es-2) 100 nM | Potency (Hek293T) 126 nM | Potency (OV90) 282 nM | Potency (Tov-21-G) 31.6 nM
inactive: Potency [1] | Potency [3] | Potency [8] | Potency [5] | max response (NIH3T3) -5%

CC1=C[C@H]2O[C@@H]3[C@H](O)[C@@H](O)[C@](C)([C@@]2(CO)C[C@@H]1O)[C@]31CO1
active: Potency [6] 728 nM | Potency [2] 515 nM | Potency (CRL-7250) 5800 nM | Potency (HEK293) 1300 nM | Potency (HaCat) 7310 nM | Potency (C33A) 10000 nM | Potency (CASKI) 11200 nM | Potency (Es-2) 10000 nM | Potency (Hek293T) 2820 nM | Potency (OV90) 8910 nM | Potency (PA-1) 3980 nM | Potency (Tov-21-G) 10000 nM
inactive: Potency [1] | Potency [3] | Potency [7] | outcome [4] | Potency [8] | Potency [5]
